# In all, about 39,000 compounds went through this assay and about 1,500 (3.8%) were called active. This excerpt belongs to a sample that is enriched for actives.
# Tested on: HSkMC (human skeletal muscle cells)
# Experiment: cytotoxicity call (relative viability < 0.9)
# Conditions: 10 µM
row,Compound,cytotoxicity call
1,C[C@@H]1CN([C@H](C)CO)C(=O)c2cc(NC(=O)CCCN(C)C)ccc2O[C@@H]1CN(C)C(=O)NC1CCCCC1,inactive
2,C[C@@H]1CN([C@@H](C)CO)C(=O)c2cc(NS(=O)(=O)c3ccc(Cl)cc3)ccc2O[C@@H]1CN(C)Cc1ccc(-c2ccccc2)cc1,active
3,C[C@@H]1CCCCO[C@H](CN(C)Cc2ccc(C(F)(F)F)cc2)[C@H](C)CN([C@H](C)CO)C(=O)c2cc(NC(=O)c3ccccc3)ccc2O1,inactive
4,C=CCOC(=O)[C@H]1[C@@H]2C(=O)O[C@@H](c3ccccc3)[C@@H](c3ccccc3)N2[C@@H](c2ccc(OCCOC(=O)NCCCCCC(=O)NO)cc2)[C@@]12C(=O)Nc1ccccc12,inactive
5,COCC#Cc1ccc([C@@H]2[C@H]3CN(C(=O)CN4CCOCC4)CC(=O)N3[C@H]2CO)cc1,inactive
6,C[C@@H]1CN([C@H](C)CO)C(=O)c2cc(NS(=O)(=O)c3ccccc3)ccc2O[C@@H](C)CCCCO[C@@H]1CN(C)Cc1ccc(Cl)c(Cl)c1,active
7,C#CC1(O)CCC2C3CCC4=CCCCC4C3CCC21C (stereo not given),active
8,CC(C)NC(=O)N(C)C[C@@H]1OCc2cnnn2CCCC(=O)N([C@@H](C)CO)C[C@@H]1C,inactive
9,CCSc1nnc2c(=O)[nH]c(=O)[nH]c2n1,inactive
10,CS(=O)(=O)Nc1ccc2c(c1)[C@@H]1C[C@@H](CC(=O)NCc3ccc(-c4ccccc4)cc3)O[C@H](CO)[C@@H]1O2,inactive
11,O=C(C[C@@H]1CC[C@H]2[C@@H](COC[C@@H](O)CN2S(=O)(=O)c2ccccc2)O1)NCCN1CCCC1,inactive
12,C[C@H](CO)N1C[C@H](C)[C@H](CN(C)Cc2ccc(Oc3ccccc3)cc2)Oc2ccc(NS(=O)(=O)c3ccc(Cl)cc3)cc2C1=O,inactive
13,O=C(O)/C=C/C(=O)O,inactive
14,C[C@@H]1CN([C@H](C)CO)C(=O)c2cc(NS(=O)(=O)c3ccc(Cl)cc3)ccc2O[C@H]1CN(C)Cc1ccc(C(F)(F)F)cc1,inactive
15,CCN(CC)CCCCNc1ncc2cc(-c3c(Cl)cccc3Cl)c(NC(=O)NC(C)(C)C)nc2n1,inactive
16,Cc1ccc(S(=O)(=O)N(C)C[C@@H]2Oc3ccc(NC(=O)Cn4cnnn4)cc3CC(=O)N([C@@H](C)CO)C[C@H]2C)cc1,inactive
17,COc1ccc(S(=O)(=O)Nc2ccc3c(c2)CC(=O)N([C@@H](C)CO)C[C@H](C)[C@H](CN(C)S(=O)(=O)c2ccc(F)cc2)O3)cc1,inactive
18,Cc1cc(C(=O)Nc2cccc3c2O[C@H](CN(C)Cc2ccncc2)[C@H](C)CN([C@H](C)CO)C3=O)n(C)n1,inactive
19,CC(C)(C)OC(=O)N1CC[C@H](c2cn(-c3ccc(C(F)(F)F)cc3)nn2)[C@@H]1C(=O)Nc1cccc2cccnc12,inactive
20,CO[C@H]1CN(C)C(=O)c2ccc(NC(=O)Nc3ccc(Cl)cc3)cc2OC[C@@H](C)N(C(=O)Nc2c(C)noc2C)C[C@H]1C,inactive

row,Compound,cytotoxicity call
1,CCOC(=O)c1cn2cn[nH]c2nc1=O,inactive
2,C[C@H](CO)N1C[C@H](C)[C@H](CN(C)C(=O)Nc2cccc3ccccc23)Oc2c(NC(=O)Nc3ccc(C(F)(F)F)cc3)cccc2C1=O,inactive
3,C[C@@H]1CCCCO[C@H](CN(C)Cc2ccc(Cl)c(Cl)c2)[C@@H](C)CN([C@H](C)CO)C(=O)c2cc(NC(=O)Nc3ccc(F)cc3)ccc2O1,inactive
4,C[C@H]1CN([C@@H](C)CO)C(=O)Cc2cc(NS(C)(=O)=O)ccc2O[C@@H]1CN(C)Cc1ccc(C(=O)O)cc1,inactive
5,C[C@@H]1CN([C@@H](C)CO)C(=O)Cc2cc(NC(=O)Nc3ccc(C(F)(F)F)cc3)ccc2O[C@H]1CN(C)C(=O)Nc1ccc(F)cc1,inactive
6,COc1ccccc1CNC(=O)C[C@H]1C[C@@H]2c3cc(NC(=O)c4cccnc4)ccc3O[C@@H]2[C@H](CO)O1,inactive
7,COc1ccccc1CNC(=O)C[C@@H]1C[C@@H]2c3cc(NS(=O)(=O)c4ccc(F)cc4)ccc3O[C@@H]2[C@@H](CO)O1,inactive
8,C[C@@H]1CCCCO[C@H](CN(C)C(=O)Nc2cccc3ccccc23)[C@H](C)CN([C@@H](C)CO)C(=O)c2cc(NC(=O)C3CCCCC3)ccc2O1,inactive
9,CC(C)NC(=O)N(C)C[C@H]1Oc2c(NS(=O)(=O)c3ccc(Cl)cc3)cccc2C(=O)N([C@@H](C)CO)C[C@H]1C,inactive
10,O=C(C[C@@H]1CC[C@H](NC(=O)CN2CCOCC2)[C@@H](CO)O1)NCc1cccc(F)c1,inactive
11,Cc1ccc(S(=O)(=O)Nc2ccc3c(c2)C(=O)N([C@H](C)CO)C[C@@H](C)[C@H](CN(C)Cc2ccc(Cl)c(Cl)c2)O3)cc1,active
12,C[C@H]1CN([C@@H](C)CO)C(=O)Cc2cc(NC(=O)Nc3ccc4c(c3)OCO4)ccc2O[C@H]1CN(C)Cc1ccc(-c2ccccc2)cc1,inactive
13,C[C@H]1CN([C@@H](C)CO)C(=O)c2cc(NC(=O)Nc3ccc(C(F)(F)F)cc3)ccc2O[C@H]1CN(C)Cc1ccc(-c2ccccc2)cc1,active
14,C[C@@H]1CN([C@@H](C)CO)S(=O)(=O)c2ccc(-c3cncnc3)cc2O[C@H]1CN(C)C(=O)c1ccc2c(c1)OCO2,inactive
15,COc1ccc(NC(=O)Nc2ccc3c(c2)C(=O)N([C@H](C)CO)C[C@H](C)[C@@H](CN(C)Cc2ccc(-c4ccccc4)cc2)O3)cc1,inactive
16,C[C@@H]1CN([C@@H](C)CO)C(=O)Cc2cc(NC(=O)CCCCCC(=O)Nc3ccccc3N)ccc2O[C@@H]1CN(C)Cc1ccc(-c2ccccc2)cc1,inactive
17,C[C@H](CO)N1C[C@H](C)[C@@H](CN(C)C(=O)c2ccccc2)OCCCC[C@H](C)Oc2ccc(NC(=O)Nc3ccccc3)cc2C1=O,inactive
18,CC(C)(O)c1ccccc1CCC(SCC1(CC(=O)[O-])CC1)c1cccc(C=Cc2ccc3ccc(Cl)cc3n2)c1.[Na+] (stereo not given),inactive
19,C[C@@H]1CCCCO[C@H](CN(C)Cc2ccc(C(F)(F)F)cc2)[C@@H](C)CN([C@H](C)CO)C(=O)c2cc(NC(=O)Nc3ccccc3)ccc2O1,inactive
20,C[C@@H]1CCCCO[C@H](CN(C)Cc2ccc(Cl)c(Cl)c2)[C@@H](C)CN([C@@H](C)CO)C(=O)c2cc(NC(=O)Nc3ccc(C(F)(F)F)cc3)ccc2O1,inactive

row,Compound,cytotoxicity call
1,OC[C@H]1CC[C@@H]2O[C@H](CCc3ccc(C#Cc4ccccc4)cc3)[C@H](n3cc(-c4ccccc4)nn3)C[C@@H]2O1,active
2,C[C@H]1CCCCO[C@H](CN(C)C(=O)Nc2cccc3ccccc23)[C@@H](C)CN([C@@H](C)CO)C(=O)c2cc(N(C)C)ccc2O1,inactive
3,COc1ccc(C#Cc2cnc3c(c2)C(=O)N([C@@H](C)CO)C[C@@H](C)[C@H](CN(C)CC2CCOCC2)O3)cc1,inactive
4,CO[C@@]12[C@H](COC(N)=O)C3=C(C(=O)C(C)=C(N)C3=O)N1C[C@@H]1N[C@@H]12,inactive
5,Cc1ccc2c(=O)c3ccccc3n(CCCN)c2c1C,inactive
6,C[C@H]1CN([C@@H](C)CO)C(=O)Cc2cc(NC(=O)Cc3cn(C)c4ccccc34)ccc2O[C@@H]1CN(C)Cc1ccc(Cl)c(Cl)c1,active
7,O=C(C[C@@H]1CC[C@H]2[C@@H](COC[C@H](O)CN2C(=O)c2ccncc2)O1)NC1CCC1,inactive
8,COc1cccc(C#Cc2ccc3c(c2)O[C@@H](CN(C)C(=O)c2ccccn2)[C@H](C)CN([C@H](C)CO)S3(=O)=O)c1,inactive
9,C[C@H](CO)N1C[C@H](C)[C@H](CN(C)C(=O)Nc2cccc3ccccc23)Oc2ccc(NS(=O)(=O)c3ccc(F)cc3)cc2C1=O,inactive
10,COc1cc2c(cc1OC)CN(C[C@H]1C[C@H](c3ccccc3)O[C@H](c3ccc(NC(=O)CCCCCCC(=O)NO)cc3)O1)CC2,active
11,C[C@H]1CCCCO[C@@H](CN(C)S(=O)(=O)c2ccccc2)[C@@H](C)CN([C@@H](C)CO)C(=O)c2cc(NC(=O)Nc3ccc(C(F)(F)F)cc3)ccc2O1,inactive
12,C=c1[nH]/c(=C\c2ccc(F)cc2)c(=O)o1,inactive
13,COCC(=O)N1C[C@@H](C)[C@H](OC)CN(C)C(=O)c2ccc(NC(=O)Nc3cccc(F)c3)cc2OC[C@H]1C,inactive
14,C[C@@H]1CN([C@H](C)CO)C(=O)Cc2cc(NS(=O)(=O)c3cccs3)ccc2O[C@H]1CN(C)Cc1ccc(Cl)c(Cl)c1,active
15,O=C(NCCN1CCOCC1)c1ccccn1,inactive
16,COc1ccc2c(c1)/C(=N\O)C(=O)N2,inactive
17,C[C@@H]1CN([C@@H](C)CO)C(=O)c2cccc(NC(=O)Nc3cccc4ccccc34)c2O[C@H]1CN(C)C(=O)Nc1ccccc1,active
18,C[C@@H]1CN([C@H](C)CO)C(=O)c2cc(NS(=O)(=O)c3ccccc3)ccc2O[C@@H](C)CCCCO[C@@H]1CN(C)Cc1ccc2c(c1)OCO2,inactive

# Reference: the antibiotic and cytotoxicity screens of Wong et al. (2023)
